Screening results (PubChem)
Pf gametocyte – late stage P. falciparum gametocyte viability inhibitors, primary screen, ATP luminescence, HTS. P. falciparum stage V gametocytes, 24 h. inhibition, % at 10.9 µM. actives 0.065% (n = 150,000). AID 743093, 2013;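 active = inhibition above the mean plus 3 SD of compounds within the control limits, set per campaign, cut at about 38% in these data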;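 note: 0% = DMSO wells and 100% = medium only without gametocytes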
EP2 mod – EP2 receptor modulators, cAMP readout, primary screen, cell-based, HTRF cAMP, PGE2 stimulation | Prostaglandin E2 receptor EP2 subtype (Homo sapiens), P43116 | EP2-expressing cells, cAMP HTRF FRET, PGE2 co-stimulation | induction, % at 25 µM | actives 0.83% (n = 260,000) | AID 940, 2007;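 active = compounds whose cAMP rise, as percent of the full-agonist control response, exceeds 60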;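 note: rat C6 glioma line stably carrying human EP2 under a CMV promoter; the protocol text gives 20 µM as final concentration; 100% = response of wells given 1 µM PGE2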
PGE2 EP2 inh – human EP2 receptor antagonists, primary screen, TR-FRET cAMP, C6 glioma cells; actives 0.52% (n = 260,000); Prostaglandin E2 receptor EP2 subtype (Homo sapiens), P43116; inhibition, % at 25 µM; AID 1422, 2008; C6 glioma cells expressing human EP2; cells stimulated with saturating PGE2;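 active = percent inhibition above 40 after rounding to a whole number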;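 note: rat C6 glioma host cells with rolipram phosphodiesterase inhibitor present; the protocol text gives 20 µM as final concentration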
Furin inhibitor – human furin inhibitors, primary screen, biochemical, fluorescence intensity; P09958; inhibition, % at 20 µM or 30 µM; AID 463115, 2010; purified furin, fluorogenic substrate cleavage; actives 0.061% (n = 220,000); in the data active = inhibition above about 25%
Target sequence (P09958 108-714 limits assumed): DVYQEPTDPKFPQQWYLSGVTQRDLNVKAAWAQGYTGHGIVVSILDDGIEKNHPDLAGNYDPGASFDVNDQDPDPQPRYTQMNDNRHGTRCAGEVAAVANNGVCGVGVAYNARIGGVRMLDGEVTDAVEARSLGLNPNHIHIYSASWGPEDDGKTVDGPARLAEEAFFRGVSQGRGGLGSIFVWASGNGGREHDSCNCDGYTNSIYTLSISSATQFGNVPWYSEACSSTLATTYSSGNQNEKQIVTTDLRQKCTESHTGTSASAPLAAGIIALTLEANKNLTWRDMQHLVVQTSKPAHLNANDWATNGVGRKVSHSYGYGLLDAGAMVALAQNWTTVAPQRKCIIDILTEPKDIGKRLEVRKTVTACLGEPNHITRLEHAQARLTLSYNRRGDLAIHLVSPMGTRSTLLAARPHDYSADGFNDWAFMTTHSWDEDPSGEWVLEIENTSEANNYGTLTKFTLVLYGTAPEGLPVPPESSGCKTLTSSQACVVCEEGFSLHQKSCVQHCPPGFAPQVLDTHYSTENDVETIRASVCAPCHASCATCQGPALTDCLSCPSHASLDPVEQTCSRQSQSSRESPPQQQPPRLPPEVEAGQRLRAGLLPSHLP
HSV augment – enhancers of HSV replication in host cells, fold increase, host cell viability; HSV replication augmentation in cells; maximum fold increase; actives 0.005% (n = 220,000); in the data active = maximum fold increase above about 1.5; tested in PC3 cells
Starred values were filed as active, the others as inactive; i = inactive; . = not tested or not shown. Rows were chosen to be rich in hits. Some 1.4% of all compounds tested hit in one or more screens of this group.

SMILES | Pf gametocyte | EP2 mod | PGE2 EP2 inh | Furin inhibitor | HSV augment
CN(Cc1ccccc1)C(=O)CN1CCCC1=O | -15.4 | . | . | . | .
C[C@@H]1O[C@@H](O[C@H]2C[C@@H](O)[C@]3(CO)[C@@H]4C(CC[C@]3(O)C2)[C@@]2(O)CC[C@H](C3COC(=O)C3)[C@@]2(C)C[C@H]4O)[C@H](O)[C@H](O)[C@H]1O (stereo partly specified) | . | 18.7 | 12.2 | . | .
CC1(C)[C@@H]2CC[C@@]1(C)CN(CCC[N+](C)(C)C)C2 | . | 14.3 | 41.3* | . | .
Cc1ccc(CNCCc2ccc(F)cc2)s1 | -6.2 | . | . | . | .
Cc1ccc2c(c1)C1CN(C)CCC1N2C(=O)Nc1cccc(C(F)(F)F)c1 (stereo unspecified) | . | -24.1 | 10.1 | -20.1 | i
c1ccc2c(c1)Sc1ccccc1N2C[C@H]1CN2CCC1CC2 | . | 6.5 | 12.1 | . | .
O=C1NC(=O)N(c2ccc3c(c2)OCO3)C(=O)/C1=C/c1cccs1 | -8.9 | -84.2 | 92.1* | -34.6 | .
C[C@]12CC[C@H](O[C@@H]3O[C@H](CO)[C@@H](O)[C@H](O)[C@H]3O)C[C@@H]1CC[C@@H]1[C@@H]2CC[C@]2(C)[C@@H](C3=CCOC3=O)CC[C@@]12O | . | -1.9 | 53.1* | . | .
CC(=O)c1c(C)n(Cc2ccccc2Cl)c2ccc(O)cc12 | 4.1 | -27.4 | 3.2 | -12.8 | i
Cc1[nH]c2c(C(F)(F)F)cccc2c1CCN | 1.5 | -27.5 | 11.7 | -23.5 | i
Clc1ccc2c(c1)C(c1ccccc1Cl)=NCc1nncn1-2 | . | 11.7 | 15.7 | -9.5 | i
O=C(O)C[C@@H]1OCC=C2CN3CC[C@]45c6ccccc6N[C@H]4[C@H]1[C@H]2C[C@H]35 | . | 0.6 | 50.9* | . | .
CCCCCP(=O)(O)c1ccccc1 | 9.8 | 21.7 | 5.9 | -19.7 | i
COc1cc(Br)cc(CN2CCN(C)CC2)c1O | . | 15.9 | -0.8 | -22.6 | i
COC(=O)[C@@H]1c2cc3c(c(O)c2[C@@H](O)C[C@]1(C)O)C(=O)c1c(O)cc2c(c1C3=O)O[C@H]1O[C@]2(C)[C@@H](O)[C@H](N(C)C)[C@H]1O | . | 19.0 | 48.7* | . | .
CCCCc1nc2ccccc2c(=O)n1-c1ccccc1[N+](=O)[O-] | . | 36.8 | 8.0 | -22.1 | i
CNc1ccc2oc(C[C@H]3O[C@@]4(CC[C@H]3C)O[C@H]([C@H](C)C(=O)c3ccc[nH]3)[C@H](C)C[C@H]4C)nc2c1C(=O)O | . | 56.9 | 70.9* | -30.6 | i
Cc1ccccc1-n1c(-c2ccco2)nc2ccccc2c1=O | . | -6.1 | 12.7 | -3.7 | i
N[C@H](Cc1ccc2oc3cc(=O)c4ccccc4c-3nc2c1)C(=O)O | . | -18.4 | 68.5* | . | .
O=C1NC(=O)C(=Cc2ccc(Br)s2)C(=O)N1 | . | -91.8 | 115.2* | . | .
CCOC(=O)c1c(C)n(Cc2ccco2)c2ccc(OC)cc12 | . | 63.8* | 14.3 | 1.6 | i
N#CC(O[C@@H]1O[C@H](CO[C@@H]2O[C@H](CO)[C@@H](O)[C@H](O)[C@H]2O)[C@@H](O)[C@H](O)[C@H]1O)c1ccccc1 (stereo partly specified) | . | 1.6 | 11.1 | . | .
CCCC/C(C)=C/[C@@H](NP(=O)(c1ccccc1)c1ccccc1)c1ccccc1 | . | 63.7* | 7.7 | 1.8 | i
C=C1C(=O)O[C@@H]2C[C@@H](C)[C@@H]3C=CC(=O)[C@@]3(C)[C@@H](OC(=O)CC(=O)O[C@H]3[C@@H]4C(=C)C(=O)O[C@@H]4C[C@@H](C)[C@@H]4C=CC(=O)[C@]43C)[C@H]12 | . | -43.9 | 166.3* | -30.5 | i
CCc1nc2ccccc2c(=O)n1-c1ccccc1[N+](=O)[O-] | -0.4 | 5.6 | 49.0* | -17.5 | i
SMILES | Pf gametocyte | EP2 mod | PGE2 EP2 inh | Furin inhibitor | HSV augment
C[C@H]1CCC[C@H](O)CCCCCc2cc(O)cc(O)c2C(=O)O1 | . | 9.1 | 7.5 | -35.6 | i
Cc1nnc(SCc2nc3ccccc3c(=O)n2-c2ccccc2Cl)n1N | . | 0.9 | 12.6 | 26.4* | i
N=C(N)SCc1ccc(Cl)c2ccccc12 (tested in a mixture with another compound) | . | -54.5 | 61.2* | . | .
O=C(O)c1cccc([As]=[As]c2cccc(C(=O)O)c2)c1 (stereo unspecified) | . | 26.6 | 42.1* | . | .
CC(N)C(=O)c1ccco1 (stereo unspecified) | . | 20.0 | 6.0 | -27.5 | i
CCC[N+]12CCC(CC1)C(C(O)(c1ccccc1)c1ccccc1)C2 (stereo unspecified) | 20.6 | 26.3 | 11.1 | -27.7 | i
C=CCn1c(O)c(/C(C)=N/N2CCCCC2)c(=O)[nH]c1=O | -4.3 | 4.7 | 0.9 | -25.4 | i
CSc1ccc2c(c1)c(CCN)c(C)n2Cc1ccccc1Cl | . | -3.1 | 104.4* | . | .
COc1cc(O)c(C(=O)O)c(-c2cc(O)c(O)cc2C)c1 | . | 23.1 | 76.6* | -2.0 | i
C[C@]12CC[C@@H](O)CC1CC[C@@H]1[C@@H]2CC[C@]2(C)C(=O)CC[C@@H]12 (stereo partly specified) | . | 18.9 | 18.1 | . | .
O=C1N[C@]2(CN3CCC2CC3)C(=O)N1CN(Cc1ccccc1)c1ccccc1 | . | 7.7 | 53.5* | . | .
O=C(O)C(Oc1nc(=S)[nH]c(=S)[nH]1)(c1ccc(Cl)cc1)c1ccc(Cl)cc1 | . | 8.5 | 49.7* | . | .
C[C@H]1O[C@@H](O[C@H]2[C@@H](O)C[C@H](O[C@H]3[C@@H](O)C[C@H](O[C@H]4CC[C@]5(C)C6CC[C@]7(C)[C@@H](C8=CC(=O)OC8)CC[C@]7(O)C6CC[C@@H]5C4)O[C@@H]3C)O[C@@H]2C)C[C@H](O)[C@@H]1O (stereo partly specified) | . | -6.6 | 12.1 | . | .
C[C@@H]1CC[C@@H]2N(C1)C[C@@H]1[C@](O)([C@H](O)C[C@]3(O)[C@H]4CC[C@@H]5[C@]6(O)O[C@@]4(C[C@@]13O)[C@@]5(C)CC[C@H]6O)[C@@]2(C)O | . | 11.3 | 47.8* | . | .
C[C@]12CCC3C(CC[C@H]4C[C@@H](O)CC[C@]34C)C1CCC2=O (stereo partly specified) | . | -37.2 | 41.7* | . | .
O=C1C2CCN(CC2)C1Cc1ccc(OCCOc2ccccc2)cc1 (stereo unspecified) | . | -1.3 | 7.4 | -21.6 | i
O=c1[nH]c(=S)n(CCC2=CCCCC2)c(O)c1C=NCCCn1ccnc1 | 10.7 | 18.4 | 7.4 | -18.0 | i
CC1=NN(c2ccc(S(=O)(=O)O)cc2C)C(=[OH+])[C@@H]1N=Nc1cc(S(=O)(=O)O)ccc1C(=O)O.O.[Cr] | . | 26.1 | 37.9 | . | .
C[C@H]1CC[C@@H]2[C@@H](C)[C@H]3[C@H](C[C@H]4[C@@H]5CC=C6C[C@@H](O[C@@H]7O[C@H](CO)[C@H](O)[C@H](O[C@@H]8O[C@H](CO)[C@@H](O)[C@H](O)[C@H]8O)[C@H]7O[C@@H]7O[C@@H](C)[C@H](O)[C@@H](O)[C@H]7O)CC[C@]6(C)[C@H]5CC[C@]34C)N2C1 | . | -71.8 | 87.5* | -2.5 | i
